Out of some 2,100 compounds screened, about 480 (23%) were called active. Not shown: some 5% with an inconclusive outcome.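 The calls were made as follows: active = fitted curve reaches 40% activation at or below the top valid concentration, in every replicate test; inconclusive = replicate tests disagree on the call; inactive = the rest, including activity in the opposite direction.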 Not all results are given here. Results with a measured potency or affinity are listed apart.
Experiment: activators raising PGC1a acetylation in cells, dose response, cell-based, cherry-picked samples, set 6 (AID 720513);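 also: cells made to overexpress flag tagged PGC1a plus GCN5 acetyltransferase by viral infection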
Conditions: U2OS PGC1a acetylation AlphaLISA, overnight, 0 = neutral, -100 = inhibitor control; series mostly up to 19.5 µM; activation (acetylation increase): at the top concentration

Activation (acetylation increase), inactive:
Cn1nnnc1Sc1ncnc2scc(-c3ccc(C#N)cc3)c12 -92.1%, O=C(c1cccs1)N(Cc1ccccn1)Cc1ccco1 36.3%, COc1ccc2cc(CN(Cc3ccco3)C(c3nnnn3C3CCCCC3)C(C)C)c(=O)[nH]c2c1 (stereo not given) 8.69%, COCCN(C(=O)COC(=O)Cc1cccc(OC)c1)c1c(N)n(Cc2ccccc2)c(=O)[nH]c1=O -0.707%, O=C1CCCc2ccccc2N1Cc1ccc(Cl)cc1Cl 33.4%, CCOC(=O)CSc1nnc(-c2ccc(OC)cc2)n1CC 37.5%, CCN(C(=O)CSc1nnc(-c2cccs2)n1N)c1c(N)n(Cc2ccccc2)c(=O)[nH]c1=O -1.94%, CC1(C)CC2(CCO1)OC(=O)CC2C(=O)Nc1cccc2ccccc12 (stereo not given) 2.06%, CO[C@H]1CN(C)C(=O)c2cc(NC(=O)c3ccccc3F)ccc2OC[C@@H](C)N(C(C)=O)C[C@@H]1C -15.3%, CCN(CC)c1ccc(NC(=O)c2ccc(NC(=O)C3CCCO3)cc2)c(C)c1 (stereo not given) 23.6%, COc1ccc(C(=O)Nc2ccc3c4c(cccc24)CC3)cc1 3.87%, O=C(NCCN1CCOCC1)c1ccc(=O)oc1 6.38%, CC(C)CNC(=O)c1coc(=O)c(Br)c1 8.17%, O=C(OCCCN1CCCCC1)c1ccc(O)cc1 31.7%, Cc1ccc(S(=O)(=O)N(C)c2ccc(OC(C)C(=O)N3CCCC3)cc2)cc1C (stereo not given) 27.2%, OC[C@@H]1[C@@H](c2ccc(C#CC3CCCC3)cc2)[C@H]2CN(CCC(F)(F)F)CCCCN12 -96.8%, C[C@H]1CN([C@@H](C)CO)C(=O)c2cccc(NC(=O)Nc3ccc(C(F)(F)F)cc3)c2O[C@H]1CN(C)C(=O)Nc1cccc2ccccc12 -76.5%, C[C@@H]1CN([C@H](C)CO)C(=O)CCCn2cc(nn2)CO[C@@H]1CN(C)C(=O)Nc1cccc2ccccc12 17.8% [at 21 µM], C[C@@H]1CN([C@@H](C)CO)C(=O)c2ccccc2-c2ccccc2CO[C@@H]1CN(C)C(=O)Nc1cccc(Cl)c1Cl 9.37%, Cc1cc2c(c(/C=C/C(=O)c3ccccc3)c1)OC1(C=C2)Oc2ccccc2C(=O)N1C (stereo not given) -61.7%, N#Cc1c(N)c(C(=O)c2ccccc2)n2ccccc12 -23.1%, CSc1n[nH]c(NCc2ccccc2)n1 32.7%, CC1(C)CC(=O)C=C(NCc2ccco2)C1 23.6%, COC1(C)CN(Cc2ccccc2Br)[C@H](/C=C/c2ccccc2)[C@H](Cc2ccccc2)O1 (stereo not given in full) 8.05%, CCn1nccc1C(=O)Nc1ccccc1OC 15.2% [at 10 µM], CCOc1ccccc1NC(=O)c1ccc2ccccc2c1 29.4%, C[C@@H]1CN([C@H](C)CO)C(=O)c2cc(C3=CCCCC3)cnc2O[C@@H]1CN(C)Cc1ccccc1 -36.1%, COc1ccc(C(CC(=O)Nc2ccccn2)N2Cc3ccccc3C2=O)cc1 (stereo not given) 22.9%, c1ccc(-c2cc(-c3ccccc3)n3ncnc3n2)cc1 9.55%, CC(C)NC(=O)Nc1ccc2c(c1)C(=O)N([C@@H](C)CO)C[C@H](C)[C@@H](CN(C)C(=O)CCC(F)(F)F)OCCCC[C@@H](C)O2 10.8%, C[C@H]1CN([C@@H](C)CO)S(=O)(=O)c2ccc(C#Cc3cccnc3)cc2O[C@@H]1CN(C)CC1CCOCC1 32.6%, COc1cc(NC(=O)NCc2ccco2)ccc1-c1ccc(NC(=O)NCc2ccco2)cc1OC -67.9%, Cc1noc(C)c1NC(=O)N[C@H]1C=C[C@H](CC(=O)NCc2ccc(Cl)c(Cl)c2)O[C@H]1CO -0.434%, CN1C(=O)c2ccccc2C(C(=O)O)C1c1cccc([N+](=O)[O-])c1 (stereo not given) 2.58%, CCOC(=O)C1(Cc2cccc(F)c2)CCN(Cc2ccc(COC)o2)CC1 22.6%, CCOC(=O)C1(Cc2cccc(F)c2)CCN(Cc2c(C)nn(CC)c2C)CC1 -4.38%, C[C@@H]1CN([C@@H](C)CO)C(=O)Cc2cc(NC(=O)CCC(F)(F)F)ccc2O[C@H]1CN(C)S(C)(=O)=O 11.5%, Cn1nnnc1Sc1ncnc2scc(-c3ccc[nH]3)c12 -86.7%, Oc1ccc2ccccc2c1CN1CCCCC1 25.1%, Cn1c(CCN2CCCCC2)nc2cc(NS(=O)(=O)c3ccccc3)ccc21 4.86%, Cn1c(O)c(C(C#N)=C2N=c3ccccc3=N2)c2ccccc21 30% [at 10 µM], O=C(C[C@H]1CC[C@@H]2[C@H](COC[C@@H](O)CN2S(=O)(=O)c2ccc(F)cc2)O1)NCCN1CCCCC1 14.2%, O=c1oc(-c2ccccc2)cc(Cl)c1Cl -106%, Cc1noc(C)c1C(=O)Nc1nc(-c2cc(F)ccc2F)cs1 12.2%, CN(C)Cc1csc(NC(=O)Nc2ccccc2-c2ccccc2)n1 33%, CC(C)NC(=O)NCC[C@@H]1CC[C@H](NS(=O)(=O)c2ccc(-c3ccccc3)cc2)[C@@H](CO)O1 17%, COc1ccccc1NC(=O)CCC(=O)Nc1ccccc1OC 10.1%, COC(=O)c1cc(Cl)c(NS(=O)(=O)c2ccccc2)cc1OC -19.9%, CCn1c(=O)c2c(cnn2C)c2ccccc21 -24.2%, CCOc1ccc(Nc2ncnc3ccc([N+](=O)[O-])cc23)cc1 -15.2%, COc1ccc(-c2nc(C#N)c(NCc3ccco3)o2)cc1 4.47%, CCCNC(=O)c1nnsc1S(=O)(=O)c1ccc(Cl)cc1 -89.4%, Cc1cc(C)c2c(=O)[nH]n(C3CCCCCC3)c2n1 5.32%, O=C(C[C@H]1C[C@@H]2c3cc(NS(=O)(=O)c4ccc(F)cc4)ccc3O[C@@H]2[C@@H](CO)O1)N1CCc2ccccc2C1 -62.7%, O=C(C(Br)=Cc1ccccc1)c1ccccc1 -73.6%, O=C(C1CC1)N1C[C@@H]2N[C@H](C1)C2c1ccc(/C=C/c2ccccc2)cc1 (stereo not given in full) -16.1%, Cc1ccc(C(=O)OCN2C(=O)c3ccccc3C2=O)o1 -4.58%, CCCCC1C(=O)N(c2ccccc2)N(c2ccc(O)cc2)C1=O (stereo not given) -78.9%, O=C(Nc1nc2cc3c(cc2s1)OCCO3)c1ccncc1 6.43%, C[C@@H]1CN([C@@H](C)CO)C(=O)c2cc(NS(=O)(=O)c3ccc(F)cc3)ccc2O[C@@H]1CN(C)S(=O)(=O)c1ccc(Cl)cc1 2.96%, CC(C)NC(=O)Nc1ccc2c(c1)C(=O)N([C@@H](C)CO)C[C@@H](C)[C@H](CN(C)Cc1ccc(C(=O)O)cc1)OCCCC[C@H](C)O2 -8.89%, CCCC(=O)C1=C(O)C(C(=O)OC)C(C)(C)CC1=Nc1ccc(OC)cc1 (stereo not given) -9.98%, NC(=O)c1sc2nc3c(c(-c4cccs4)c2c1N)CCCCC3 -26.8%, COc1ccc(S(=O)(=O)N[C@H]2CC[C@@H](CCNC(=O)c3ccccc3F)O[C@@H]2CO)cc1 12.3%, O=C(Cc1ccccc1)N1CC[C@@H]2[C@H]1c1cc(C#Cc3ccccc3)ccc1N[C@@H]2CO -45.9%, CCCOC(=O)c1ccc(-n2nnnc2SCC(=O)N2CCCCC2)cc1 23.6%, C[C@@H]1CN([C@@H](C)CO)C(=O)c2cccc(NC(=O)Nc3ccccc3)c2O[C@H]1CN(C)S(=O)(=O)c1cccs1 15.1%, CN(CC(=O)Nc1ccccc1Br)C(=O)c1cccc(S(=O)(=O)NCc2ccccc2)c1 -5.69%, COc1ccccc1NC(=O)Cn1c(C)cc(=O)c2cccc(OC)c21 -0.701%, COc1ccc(Cl)cc1NC(=O)NCC1CCN(C(=O)OC(C)(C)C)CC1 -4.51%, O=C(Nc1ccc(C(F)(F)F)cc1)N1C[C@@H]2N[C@H](C1)C2c1ccc(/C=C/c2ccccc2)cc1 (stereo not given in full) -95.3%, CO[C@@H]1CN(C)C(=O)c2ccc(NS(=O)(=O)CC(F)(F)F)cc2OC[C@@H](C)N(C(=O)NC(C)C)C[C@H]1C -2.73%, O=C(CNC(=O)C1CCCCC1)OCC(=O)c1ccc(Cl)s1 25%, CCOCCc1nn2c(=O)cc(CSCC(=O)Nc3cccc(C)c3C)nc2s1 9.59%, CC(C)(C)NC(=O)c1ccc(Sc2ccccc2)c([N+](=O)[O-])c1 39%, Cc1cc(=O)[nH]c(SCC(=O)c2ccc(F)c(C)c2)n1 -8.86%, Cc1cccc(Oc2ccccc2NC(=O)C2=COCCO2)c1 30.4%, COc1cc(CN2CCC(C(=O)NCCC(C)C)CC2)ccc1OCc1ccccc1 30.9% [at 10 µM], CNc1ccc2ncc(-c3ccc(OC)c(OC)c3)n2n1 -7.88%, CCOc1ccc(-c2[nH]ncc2-c2ccc(OC)c(OC)c2)c(O)c1 1.17%, CC(C)(C)OC(=O)NC(Cc1ccccc1)C(=O)NCCCC(=O)O (stereo not given) 5.65%, C[C@@H]1CN([C@@H](C)CO)C(=O)c2cc(C3=CCCC3)cnc2O[C@@H]1CN(C)C(=O)Nc1cccc(F)c1 16.2%, CC(C)NC(=O)N(C)C[C@H]1OCCCC[C@@H](C)Oc2ccc(NC(=O)Nc3ccc(C(F)(F)F)cc3)cc2C(=O)N([C@H](C)CO)C[C@@H]1C -17.5%, C[C@@H]1CN([C@H](C)CO)C(=O)CCCn2cc(nn2)CO[C@H]1CN(C)C(=O)Nc1ccc(C(F)(F)F)cc1 13.8%, C[C@@H]1CN([C@H](C)CO)C(=O)CCCn2nncc2CO[C@H]1CN(C)C(=O)Nc1cccc(F)c1 9.97%, COC(=O)Cn1ccc(-c2ccc(Cl)cc2)c(C#N)c1=O 7.9%, NC(=O)COC(=O)CC(NC(N)=O)c1ccc(Cl)cc1 (stereo not given) -8.85%, C[C@@H]1CN([C@H](C)CO)C(=O)CCCn2nncc2CO[C@@H]1CN(C)S(=O)(=O)c1cn(C)cn1 11%, Cc1ccccc1C(=O)Nc1ccc(C(=O)O)cc1NC(=O)c1ccccc1C 0.246% [at 10 µM], Cc1ccc(NC2=C([N+](=O)[O-])CS(=O)(=O)C2)cc1 1.18%, O=C(COC(=O)C1CC2CCCC(C1)C2=O)Nc1ccc(F)c(Cl)c1 (stereo not given) 9.21%, COc1ccccc1/C=C(/C(=O)OCC(=O)NCc1ccccc1)c1ccccc1 -8.24%, S=c1sc2c(Cl)ncnc2n1-c1ccccc1 -99%, CCCN(C)C[C@@H]1Oc2cc(C#C[C@H](C)O)ccc2S(=O)(=O)N([C@H](C)CO)C[C@@H]1C 27.6%

outcome, inactive:
O=C(Nc1ccc(C(F)(F)F)cc1)N1C[C@@H]2N[C@H](C1)C2c1ccc(-c2ccccc2)cc1 (stereo not given in full)
